# Results published in PubChem BioAssay AID2685 (National Center for Advancing Translational Sciences (NCATS), 2010).
# About 2,100 (0.66%) of roughly 320,000 compounds were called active. About 53% were inconclusive and are not listed. Calls come from the whole dose curve; as a rule, active = well fitted inhibition curve with a large enough effect in the signal ratio, with a control signal flat (not every such curve was filed as active); inconclusive = small, poorly fitted or top-dose-only effect, or effect the other way, or a change in a side signal; inactive = flat fitted curve, though single readings scatter; the % refers to the signal ratio. Many of the other results were omitted from the sample, so actives are more common in it than they were.
# Test: qHTS Assay for Lipid Storage Modulators in Drosophila S3 Cells;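 for cell number change: cells counted by Cell Tracker Red CMTPX staining in the red channel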
# Settings: BODIPY lipid droplet fluorescence, 18-24 h, cells fed with added oleic acid; cell number change: measured here: cell count max response; series mostly up to 46.1 µM
# From the text: NIH Molecular Libraries Probe Production Centers Network [MLPCN] NIH Chemical Genomics Center [NCGC] MLPCN Grant: 1 R03 MH085686-01 Assay Submitter (PI): Beller, Mathias; Max-Planck-Institut fur Biophysikalische Chemie NCGC Assay Overview: Storing lipids as a reservoir for energy or the anabolism of elementary metabolites is a common feature of probably all cells and is conserved from bacteria to humans. The universal cellular lipid storage organelle is the so-called lipid storage droplet (LD). Although ubiquitous, LDs share a simple structure composed of a hydrophobic core that harbors the storage lipids, which is shielded by a droplet-specific phospholipid monolayer to which proteins are attached. The current model of LD biogenesis involves an incorporation of the lipid core into the membrane leaflets of the endoplasmic reticulum (ER) followed by a subsequent budding-like maturation of a LD, which ultimately pinches off. Once released, LD volume can increase by localized lipogenesis or fusion of existing droplet. Storage lipids are re-mobilized enzymatically by lipase activity. Lipase regulation in the adipocyte is heavily studied and involves multiple components including catecholamine signaling, the LD-associated proteins Perilipin and comparative gene identification (CGI-58) and at least two lipases named hormone sensitive lipase (HSL) and adipocyte triglyceride lipase (ATGL). LD regulation outside of the adipocyte is poorly understood and only few components are known. However, there is an urgent need to learn more about ectopic fat depots as mislocalized storage of lipids, for example in the liver or muscle, is an eminent health problem associated with insulin resistance or the metabolic syndrome. We developed a laser-scanning cytometer assay to enable 1,536-well screening and combined the results of the small molecules screen with an RNAi database based on lipid storage.
# Triacsin C (Sigma-Aldrich T-4540), an inhibitor of long-chain fatty acyl CoA synthetase that blocks synthesis of triglycerides, was used as a positive control for lipid under-storage. A total of 23 nL of compound solution of different concentrations were transferred to the assay plates using a Kalypsys pin tool equipped with a 1,536-pin array containing 10-nL slotted pins (FP1S10, 0.457-mm diameter, 50.8 mm long; V&P Scientific). One microliter of oleic acid (400 uM) was added, and the plate was lidded with stainless steel rubber gasket lined lids containing pinholes. […] Fluorescence was detected by excitation of the fluorophores with a 488-nm laser on an Acumen Explorer (TTP Lab Tech). The total intensity in channel 2 (500-530 nm) reflected lipid droplet accumulation. Cells were detected using channel 3 (575-640 nm) with 5-um width and 100-um depth filters. The ratio of the number of objects in PMT channel 2 over the number of objects in PMT channel 3 was also calculated. Percent activity was computed relative to an internal control (100% inhibited lipid droplet deposition due to the presence of 20 uM Triacsin C), which was added to 32 wells/plate.
# Potency is the fitted concentration of half-maximal effect.
Structure (SMILES),Potency,cell number change [%]
CC(NC(=O)CCl)c1ccc(Cl)c(Cl)c1 (stereo not drawn),23.1 µM (active),-24.5
O=C(NCc1ccco1)C(c1ccc(F)cc1)N(CC1CCCO1)C(=O)Cn1nnc2ccccc21 (stereo not drawn),inactive,-18.6
O=C(CCc1nnc2n(Cc3ccc(Cl)cc3)c(=O)c3ccccc3n12)N1CCN(c2ccccn2)CC1,inactive,-18.3
COC(=O)c1ccc(-c2noc(CN3C[C@H]4CC[C@H]3C4)n2)cc1,inactive,-0.0392
Nc1nonc1-n1nnc(C(=O)N/N=C/c2ccc(OCc3ccccc3)cc2)c1CN1CCCCC1,inactive,–
NC(=O)c1nsc(C(=O)N(CC(=O)NC2CCCCC2)c2ccc(Cl)cc2)c1N,14.6 µM (active),-2.56
CCn1c(C)c(C)c2cc(C(=O)NCCN3CCOCC3)ccc21,inactive,-16.2
CCc1cc(=O)oc2c3c(cc(OCC(=O)NCCC(=O)O)c12)OC(C)(C)CC3,inactive,4.77
CCOC(=O)C1CCCCN1Cc1ccc(C(F)(F)F)cc1 (stereo not drawn),6.51 µM (active),-25.6
CC(C)c1ccc(/C=C2\SC(=O)N(CC(=O)NC3CCS(=O)(=O)C3)C2=O)cc1 (stereo not drawn),2.59 µM (active),-27.6
COC(=O)Nc1ccc(Cn2cc(C(F)(F)F)ccc2=O)cc1,inactive,17.3
COc1cccc(C(=O)Nc2cccc(OC(C)=O)c2)c1,inactive,-9.37
Cc1ccc(NS(=O)(=O)c2ccc3c(c2)NC(=O)CO3)c(C)c1,inactive,-9.44
CCc1ccccc1NC(=O)c1cnc2n(c1=O)CCS2,inactive,-5.43
CCCS(=O)(=O)N1CCN(C(=O)c2cccnc2)CC1,inactive,–
CCCOc1ccc(/C=N/Nc2ccc(C(=O)O)cc2)c(OCCC)c1,inactive,9.43
CC(=O)Nc1ccc(NC2=CC(=O)CC(C)(C)C2)cc1,inactive,–
CC(NC(=O)CN(c1ccc(Cl)cc1)S(C)(=O)=O)c1ccccc1 (stereo not drawn),inactive,17.6
COC(=O)C1=NN(C(C)(C)CC(C)=O)C2C(=O)N(C3CCCCC3)C(=O)C12 (stereo not drawn),inactive,-0.806
NNC(=O)COc1ccc2oc3c(c2c1)CCCC3,inactive,10.5
CN(CC(=O)Nc1ccc(F)cc1)C(=O)c1ccncc1,1.64 µM (active),–
CN(C)C(=O)C(OC(=O)c1ccc2c(c1)CCCC2)c1ccccc1 (stereo not drawn),0.58 µM (active),15.3
CC(=O)c1cccc(NCC(=O)Nc2cccc(S(=O)(=O)N3CCCCC3)c2)c1,inactive,13.3
Cc1[nH]c2ccccc2c1SCCNC(=O)c1ccc(S(=O)(=O)N2CCCC2)cc1,inactive,-15.8

Structure (SMILES),Potency,cell number change [%]
O=C(CCc1ccccc1)NC(NC(=S)Nc1ccc(Br)cc1)C(Cl)(Cl)Cl (stereo not drawn),inactive,-27.3
O=C(CCOc1ccccc1)Nc1ccc(S(=O)(=O)N2CCCC2)cc1,inactive,-12
COc1ccc(N2CCCC2)c(NC(=O)c2ccc(Br)o2)c1,inactive,13.9
COc1cccc(C(=O)NC(=S)Nc2cccnc2)c1,inactive,-2.34
O=C(N=C1N=C2C=CC=CN2Cc2ccccc21)c1ccc(S(=O)(=O)N2CCCC2)cc1,inactive,13.8
CN(C)C(=O)Cn1cc(S(=O)(=O)Cc2ccccc2)c2ccccc21,0.651 µM (active),-2.09
O=C1CCCN1CCC12CC3CC(CC(C3)C1)C2,inactive,-8.85
O=C(CSc1ccc(-c2ccccn2)nn1)N1CCCC1,inactive,4.79
Cc1ccc(C(=O)c2oc3nc(C)cc(C)c3c2N)cc1,inactive,-19
COC(=O)C1=C(C)N(C(C)C)C(=O)C1(NC(=O)C1CCCCC1)C(F)(F)F (stereo not drawn),25.9 µM (active),24.5
CCCN(CCC)CCCNC(=O)C1CCC(CNS(=O)(=O)c2cccc3nsnc23)CC1 (stereo not drawn),inactive,-15
Cc1nn(-c2ccccc2)c(=S)n1-c1ccccc1,32.6 µM (active),-7.47
O=C(Cn1c(C(F)(F)F)nc2ccccc21)N=Nc1c(O)[nH]c2ccc(Br)cc12,inactive,–
CCc1noc(C)c1C(=O)Nc1ccc(F)c(F)c1F,inactive,-3.41
CC(C)Cn1c(=O)c2sccc2n2c(CCCC(=O)NC3CCN(Cc4ccccc4)CC3)nnc12,inactive,6.76
Cn1c(CCN2CCN(c3ccccn3)CC2)nc2cc(NS(=O)(=O)c3ccccc3)ccc21,inactive,8.74
C=CCn1c(C)c(C(C)=O)c(N2CCN(c3ccccc3)CC2)nc1=S,inactive,-14.3
O=C(Nc1ccccc1Cl)c1ccccc1,inactive,0.403
CCn1cc(CN2CCC(Oc3ccc(C(=O)N4CCCCC4)cc3)CC2)cn1,inactive,–
O=c1[nH]c2ccccc2nc1C(Cl)c1ccccc1 (stereo not drawn),inactive,23.2
Cc1cc(OCC(=O)NCc2ccncc2)c2c(C)c(C)c(=O)oc2c1,inactive,8.73
CC(=O)NCCC1CCN(C(=O)C2CCC(=O)N(C3CCCC3)C2)CC1 (stereo not drawn),inactive,0.283
O=C(COC(=O)c1cc(S(=O)(=O)N2CCOCC2)ccc1O)NCC1CCCO1 (stereo not drawn),inactive,-22.6
